Experimental findings from PubChem BioAssay (NCATS) are described below.

Structures are written as SMILES. “And” between values parts separate entries of the source, which are not always exact repeats. Identical values can stand only once. Results filed as inconclusive are left out. Some structures have more than one record in an assay (separate samples or runs), and their calls can disagree. The source made the active and inactive calls. The call rests on the fitted dose curve; in most records, active means well fitted curve in the direction sought with a large enough effect; inconclusive means small, poorly fitted or top-dose-only effect, or another doubt; inactive means no such curve, though single readings can be large; an effect the other way counts as inactive or inconclusive.

For assay [1], the target named is Glutathione peroxidase 1 (Homo sapiens) (UniProt P07203). Nature of the assay: Primary qHTS Assay for Inhibitors of Recombinant Selenoprotein Glutathione Peroxidase 1 (GPX1) (AID 1845191). Further: nearly all actives have a fitted effect of over 65% in size. On activity, negative = inhibition: on the % scale 0 is the no-effect control and ±100 the full control effect. The essentials:
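GR-coupled readout: NADPH consumption tracked by fluorescence, ex 340/em 450 nm, at t=0 and after 15 min at RT. Final mix 10 nM GPX1, 1 mM GSH, 0.5 mM CHP, 0.5 mM NADPH, 100 nM GR, 0.01% BSA, following 30 min enzyme–compound preincubation.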

In assay [2] the target is Phospholipid hydroperoxide glutathione peroxidase GPX4 (Homo sapiens) (UniProt P36969). Description: Primary qHTS Assay for Inhibitors of Recombinant Selenoprotein Glutathione Peroxidase 4 (GPX4) (AID 1845192). Further: nearly all actives have a fitted effect of over 65% in size. Further: potency means the concentration at half of the fitted maximal effect. On activity change, negative = inhibition: series mostly up to about 50 µM; on the % scale 0 is the no-effect control and ±100 the full control effect. The method, boiled down:
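Steps: GPX4 plus compound, 30 min RT; add GR/GSH/NADPH master mix; start with cumene hydroperoxide; read 340/450 nm fluorescence at 0 and 15 min. Finals were 200 nM GPX4, 1 mM GSH, 0.5 mM CHP, 0.5 mM NADPH, 100 nM GR.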

The target of assay [3] is Luciferin 4-monooxygenase (Photinus pyralis) (UniProt P08659). Nature of the assay: Primary firefly luciferase (FLuc) qHTS assay for identification of artifact compounds. (AID 1845220). Further: nearly all actives have a fitted effect of over 60% in size.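 On activity change, negative = inhibition: series mostly up to about 54 µM; plate controls were DMSO vehicle for no effect and no enzyme for full effect.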 The essentials:
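D-luciferin and ATP (10 uM each, final) in Tris acetate buffer pH 7.6 were incubated with compounds for 15 min at room temperature. The reaction was started with 10 nM Photinus pyralis luciferase and luminescence read after 5 min. Percent inhibition was fitted to a 4-parameter Hill equation.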

For assay [4], the system named is Nanoluciferase (engineered Oplophorus gracilirostris luciferase). Nature of the assay: Primary Nanoluciferase (NLuc) qHTS assay for identification of artifact compounds. (AID 1845222).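 Further: series mostly up to about 54 µM; 0% = DMSO and -100% = no enzyme.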 The method, boiled down: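 Diluted conditioned medium from NLuc-expressing S16 cells treated with compounds for 15 min at room temperature, then Nano-Glo substrate added; luminescence read after 5 min. Percent inhibition versus no-enzyme and DMSO controls fitted to 4-parameter Hill equation.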

Assay [5] is described as follows: Primary fluorescence-based thiol-reactive (MSTI) qHTS assay for identification of artifact compounds. (AID 1845221). Further: nearly all actives have a fitted effect of over 65% in size. Further: potency means the concentration at half of the fitted maximal effect. The method, boiled down: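 MSTI probe at 4 uM final in 2% DMSO/PBS pH 7.4; compounds, 1 h at room temperature in dark. Fluorescence Ex/Em 525/598 nm, normalised to Acetyl-MSTI and MSTI, fitted to 4-parameter Hill.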
Assay [6] is described as follows: Primary redox qHTS assay for identification of artifact compounds. (AID 1845223).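 Further: 0% = DMSO and 100% = reference compound.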 The essentials:
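Redox-cycling detection via DTT (250 uM final) oxidation coupled to Amplex Red (25 uM)/HRP (250 mU/mL) in HBSS. 15 min preincubation plus 30 min after DTT, room temperature. Ex/Em 525/598 nm; 4-parameter Hill fit against DMSO and 10 uM DA3003.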

Chain of Glutathione peroxidase 1 (Homo sapiens) (P07203 whole entry, looked up): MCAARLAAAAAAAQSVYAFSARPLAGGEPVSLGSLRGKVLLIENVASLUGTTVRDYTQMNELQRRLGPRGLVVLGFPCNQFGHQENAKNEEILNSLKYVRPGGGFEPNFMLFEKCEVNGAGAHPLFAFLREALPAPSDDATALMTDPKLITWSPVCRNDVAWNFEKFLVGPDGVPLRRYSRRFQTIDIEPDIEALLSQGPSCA
Chain of Phospholipid hydroperoxide glutathione peroxidase GPX4 (Homo sapiens) (P36969 whole entry, looked up): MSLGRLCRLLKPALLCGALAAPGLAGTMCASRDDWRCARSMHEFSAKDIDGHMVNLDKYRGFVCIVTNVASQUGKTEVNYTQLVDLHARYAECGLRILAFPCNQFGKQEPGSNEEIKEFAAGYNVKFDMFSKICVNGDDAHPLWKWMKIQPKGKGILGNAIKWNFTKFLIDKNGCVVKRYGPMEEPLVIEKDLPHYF

Turning to `C=C1CCC2[C@@](C)(C=O)CCC[C@]2(C)[C@H]1CC/C(C)=C/CO` (stereo not given in full), the Potency result in assay [1], in assay [2], in assay [3] and in assay [4] was “inactive” throughout.
As to `CC1(C)C(=O)C(C)(C)c2cc(C(=O)Nc3ccc(C(=O)O)cc3)ccc21`, the Potency entry in assay [1], in assay [2], in assay [3], in assay [5] and in assay [6] was “inactive” each time.
`CC1=C2C=C(CO)C(CO)CCC2(C)CCC1=O` (stereo not given): the Potency entry in assay [1], in assay [2], in assay [3] and in assay [4] was “inactive” each time.
As for `C/C=C/C1=CC2=C(CO1)C(=O)[C@](C)(O)[C@H](OC(=O)c1c(O)cc(OC)c(O)c1C)C2`, the Potency result in assay [1], in assay [2], in assay [3] and in assay [6] was “inactive” in each case. In addition, the Potency in assay [5] was 1.03 µM (active).
Consider `CCC(C)/C=C(C)/C=C/C1=CC2=C(Cl)C(=O)C(C)(OC(C)=O)C(=O)C2=CN1CCCC(=O)O` (stereo not given), for which the Potency result in assay [1], in assay [2], in assay [3] and in assay [4] was “inactive” each time.
`O=C(O)C[C@H](O)C[C@H](O)/C=C/c1c(C2CC2)nc2ccccc2c1-c1ccc(F)cc1`: the Potency result in assay [1], in assay [3], in assay [5] and in assay [6] was “inactive” in each case. The Potency entry in assay [2] was “inactive and 22.4 µM (active)”.
Regarding `C=C1C(=O)O[C@H]2[C@H]1[C@@H](OC(=O)C(C)CO)C[C@@]1(C)[C@H](O)CCC(=O)[C@H]21` (stereo not given in full), the Potency entry in assay [1], in assay [2], in assay [3], in assay [4] and in assay [6] was “inactive” throughout.
As to `C[C@@H]1O[C@@H](O[C@H]2[C@H](O)[C@@H](O)[C@H](OC[C@H]3O[C@@H](OC(=O)[C@]45CCC(C)(C)C[C@H]4C4=CCC6[C@@]7(C)C[C@H](O)[C@H](O[C@@H]8O[C@H](CO)[C@@H](O)[C@H](O)[C@H]8O)[C@@](C)(C(=O)O)C7CC[C@@]6(C)[C@]4(C)CC5)[C@H](O[C@@H]4O[C@H](CO)[C@@H](O)[C@H](O)[C@H]4O)[C@@H](O)[C@@H]3O)O[C@@H]2CO)[C@H](O)[C@H](O)[C@H]1O` (stereo not given in full), the outcome is “inactive [at 9.52 µM]” in assay [1] and “inactive [at 11.6 µM]” in assay [3]. Also, the activity change, negative = inhibition in assay [2] was 0.162% [at 9.73 µM] (inactive). Moreover, the activity, negative = inhibition in assay [4] was 4.14% [at 11.6 µM] (inactive).
In the case of `CC12CCC3C(C)(C)C(O)CCC3(C)C1Cc1c(oc(C(=O)O)cc1=O)O2` (stereo not given), the Potency result in assay [1], in assay [2], in assay [3] and in assay [4] was “inactive” each time.
For the compound `CCc1c(CC(N)=O)c2cc(OCCCP(=O)(O)O)ccc2n1Cc1ccccc1`, the Potency result in assay [1], in assay [2], in assay [3] and in assay [4] was “inactive” throughout.
`CC1CCC2C(C(=O)O)=CC3C(O)C(C)(C)CC123` (stereo not given): the Potency result in assay [1], in assay [2], in assay [3] and in assay [4] was “inactive” each time.
With `O=c1c2ccccc2nc2n1CCC2O` (stereo not given), the Potency result in assay [1], in assay [2], in assay [3], in assay [4] and in assay [6] was “inactive” throughout.
Take `CNC(=O)Nc1ccc(OC)c(NC(=O)NC(=O)c2cc(F)c(F)cc2Cl)c1`: the Potency result in assay [1], in assay [2], in assay [3], in assay [4] and in assay [6] was “inactive” in each case.
For `C/C(=C/CCC(CO)C1CCC2(C)C3CCC4C(C)(C)C(OC5OC(CO)C(O)C(O)C5O)CC(O)C45CC35CCC12C)COC1OC(CO)C(O)C(O)C1O` (stereo not given), the Potency entry in assay [1], in assay [2], in assay [3] and in assay [4] was “inactive” each time.
With `CC1=CC(=O)C2C(C)(C)CC(O)CC2(C)C1CO` (stereo not given), the Potency entry in assay [1], in assay [2], in assay [3] and in assay [4] was “inactive” each time.
As for `COc1ccc2c(c1)O[C@H](O[C@@H]1O[C@H](CO)[C@@H](O)[C@H](O)[C@H]1O)C(=O)N2`, the Potency entry in assay [1], in assay [2], in assay [3] and in assay [4] was “inactive” each time.
For the compound `O=C1Nc2ccc(O)cc2O[C@H]1O[C@@H]1O[C@H](CO)[C@@H](O)[C@H](O)[C@H]1O`, the Potency result in assay [1], in assay [2], in assay [3], in assay [4] and in assay [6] was “inactive” throughout.
For the compound `COC1C2=C(COC2=O)C2(C)CCCC(C)(CO)C2C1OC(=O)c1ccccc1` (stereo not given), the Potency result in assay [1], in assay [2], in assay [3], in assay [4] and in assay [6] was “inactive” in each case.
As to `CNC(=O)COC(=O)NCCC1CCN(c2cccc(C)n2)CC1`, the Potency result in assay [1], in assay [2], in assay [3], in assay [4] and in assay [6] was “inactive” in each case.
On to `COc1ccc2c(c1O)OC[C@H]1c3ccc(O)cc3O[C@@H]21`, for which the Potency entry in assay [1], in assay [2], in assay [3], in assay [4] and in assay [6] was “inactive” throughout.
Consider `C=C1[C@@H]2[C@H]3OC(=O)C(=C)[C@@H]3CC[C@@](C)(O)[C@@H]2C[C@@H]1O[C@@H]1O[C@H](CO)[C@@H](O)[C@H](O)[C@H]1O`, for which the Potency result in assay [1], in assay [2], in assay [3], in assay [4] and in assay [6] was “inactive” in each case.
Regarding `COC(=O)C12C(=O)C(C)=C(O)C1(C)C(C)=CC1C34CCC(OC3=O)C(C)(C)C4CCC12C` (stereo not given), the Potency result in assay [1], in assay [2], in assay [3], in assay [4] and in assay [6] was “inactive” each time.
For the compound `CC(C)CC(=O)OC[C@H]1O[C@@](COC(=O)CC(C)C)(O[C@H]2O[C@H](CO)[C@@H](O)[C@H](O)[C@H]2O)[C@@H](OC(=O)CC(C)C)[C@@H]1OC(=O)CC(C)C`, the Potency entry in assay [1], in assay [2], in assay [3], in assay [4] and in assay [6] was “inactive” in each case.
On to `CC(=O)O[C@H]1[C@H](Oc2ccccc2COC(=O)C2(O)C=CCCC2=O)O[C@H](CO)[C@@H](O)[C@@H]1O` (stereo not given in full), for which the Potency entry in assay [1], in assay [2], in assay [3], in assay [4] and in assay [6] was “inactive” throughout.
Consider `CC1(C)CC2C(C1)C1(C)CCC13OC3(CO)C2O` (stereo not given), for which the Potency result in assay [1], in assay [2], in assay [3], in assay [4] and in assay [6] was “inactive” throughout.
In the case of `C[C@@H]1CC[C@]2(C)C3(C)CC[C@@]2(OC3=O)[C@@]12C[C@H](c1ccoc1)OC2=O`, the Potency entry in assay [1], in assay [2], in assay [3], in assay [4] and in assay [6] was “inactive” each time.
